From PubChem BioAssay come the findings set out here.

One experiment addresses Albumin (Bos taurus) (UniProt P02769). The experiment in a line: compounds binding labelled BSA control protein – biochemical, small-molecule microarray, Alexa647 label, 635/667 nm fluorescence, artefact control for SMM control protein annotation, profiling panel (AID 1118).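 Also: score merges 667 nm emission intensity and signal-to-noise per printed compound spot.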 To be noted: BSA-A647 binding, fluorescence 635 nm, higher = more signal.
Experiment [1] can be described thus: probe aXIP binding to arrayed compounds – biochemical, NeuroSMM set, 635/667 nm fluorescence, primary screen (AID 1119).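 Also: probe is the protein aXip251-270 applied at 1 µg/mL to compound-printed slides; binding of probe to printed compounds measured as 667 nm fluorescence plus signal to noise.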 To be noted: small-molecule microarray, higher = more signal, called active from +8 up or from −8 down.
Experiment [2] is described as follows: probe aNOTCH3 binding on compound microarray – biochemical, small-molecule microarray, 635/667 nm fluorescence, primary screen (AID 1120).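 Also: probe is a biotin-tagged antibody raised against NOTCH3 rather than NOTCH3 protein; score merges spot fluorescence near 667 nm with spot signal to noise.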 Particulars: higher = more signal.
Experiment [3] in a line: probe aNOTCH2 binding on compound microarray – biochemical, small-molecule microarray, 635/667 nm fluorescence, primary screen (AID 1121).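 Also: score merges feature fluorescence read at 667 nm with its signal to noise.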 To be noted: higher = more signal.
In experiment [4] the target is Carbonic anhydrase 2 (Homo sapiens) (UniProt P00918). The experiment in a line: compounds binding carbonic anhydrase 2 – biochemical, small-molecule microarray, Alexa647-labelled CAII, profiling panel (AID 1122). To be noted: CAII-A647 binding fluorescence, higher = more signal.
The nature of experiment [5]: COS7 lysate on small-molecule microarray, probe aHis, 635 nm (AID 1123).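 Also: z-score combines 667nm fluorescence intensity with signal-to-noise per printed compound spot.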 To be noted: COS7 cell lysate, fluorescence, higher = more signal.
The nature of experiment [6]: probe aLAP1 signal on lysate-treated microarray – cell lysate, small-molecule microarray, COS7 lysate, primary screen (AID 1124).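 Also: lysate comes from COS7 cells expressing LAP1 and is applied at 0.3 µg/mL; score merges spot fluorescence near 667 nm with signal-to-noise over triplicate slides.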 Particulars: probe aLAP1, fluorescence, higher = more signal.
A further experiment deals with Sam68 (KHDRBS1). The experiment is described as follows: compounds binding KHDRBS1 protein – biochemical, small-molecule microarray, 635 nm fluorescence, primary screen (AID 1125).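 Also: score merges 667 nm channel intensity with signal to noise over triplicate slides.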 To be noted: higher = more signal.
The test system of experiment [7] is Chordin-like protein 2 (CHRDL2). The experiment in a line: compounds binding chordin-like 2 – biochemical, small-molecule microarray, 635 nm fluorescence, primary screen (AID 1126).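 Also: printed compound slides probed with Chrdl2 protein at 4 µg/mL for 1 h at 4 C; score merges 667 nm emission intensity with signal to noise over three replicate slides.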 To be noted: fluorescence 635 nm, higher = more signal.
Experiment [8] has as its target Concanavalin-A (Canavalia ensiformis) (UniProt P02866). The experiment in a line: compounds binding concanavalin A lectin – biochemical, small-molecule microarray, Alexa647 label, 635 nm, artefact control for SMM control protein annotation, primary screen (AID 1127).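 Also: z combines 667 nm emission intensity with signal-to-noise across three replicate slides.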 Particulars: ConA-A647 binding fluorescence, higher = more signal.
Experiment [9] can be described thus: compounds binding Alexa647 anti-His antibody – biochemical, small-molecule microarray, 635 nm fluorescence, artefact control for SMM control protein annotation, primary screen (AID 1128).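 Also: score merges feature fluorescence with signal-to-noise for each printed compound spot.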 To be noted: higher = more signal.
In experiment [10] the test system is Human papillomavirus type 1a E7 protein (residues 1-88). The experiment in a line: HPV1a E7 small-molecule binders, primary screen, biochemical, small-molecule microarray, residues 1-88, 635 nm (AID 1129). To be noted: small-molecule microarray binding, fluorescence 635 nm; higher = more signal.
Experiment [11] deals with Focal adhesion kinase 1 (Homo sapiens) (UniProt Q05397). The experiment in a line: PTK2 protein binding on printed compound slides – biochemical, small-molecule microarray, 635/667 nm fluorescence, BSA, DTT, primary screen (AID 1130).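 Also: composite of spot emission at 667 nm and signal to noise over triplicate slides.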 To be noted: 635 nm fluorescence, higher = more signal.
In experiment [12] the test system is Fibrinogen (Alexa647-labelled). The experiment is described as follows: Alexa647-fibrinogen binding to printed small molecules – biochemical, small-molecule microarray, 635/667 nm fluorescence, artefact control for SMM control-protein annotation, profiling panel (AID 1131).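 Also: z-score merges 667 nm fluorescence with per-spot signal-to-noise over triplicate slides.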 To be noted: fibrinogen-A647 binding fluorescence, higher = more signal.
Experiment [13] addresses Follistatin (Homo sapiens) (UniProt P19883). The experiment in a line: FST protein binding to printed compounds – biochemical, small-molecule microarray, 635/667 nm fluorescence, primary screen (AID 1132). Particulars: 635 nm fluorescence, higher = more signal.
Experiment [14] has as its target Fibroblast growth factor 2 (Homo sapiens) (UniProt P09038). The experiment in a line: basic fibroblast growth factor binding to printed compounds – biochemical, small-molecule microarray, 635/667 nm fluorescence, primary screen (AID 1133). To be noted: FGF2, fluorescence 635/667, higher = more signal.
Experiment [15] is described as follows: JC-1 mitochondrial potential readout, lung cancer cells – cell-based, A549, JC-1 fluorescence, basal, 24 h, 100 nL, profiling panel (AID 1138).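 Also: A549 lung adenocarcinoma cells under basal conditions with no added stimulus; test concentration not given here.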 To be noted: higher = more signal.
The next experiment has as its system Lefty1. The experiment is described as follows: Lefty1 protein binding to printed compounds – biochemical, small-molecule microarray, 635/667 nm fluorescence, primary screen (AID 1139). Particulars: fluorescence 635/667, higher = more signal.
In experiment [16] the test system is wheat germ agglutinin (Triticum aestivum), Alexa647-labelled. The experiment in a line: Alexa647-WGA lectin binding to printed small molecules – biochemical, small-molecule microarray, 635/667 nm fluorescence, artefact control for SMM control-protein annotation, profiling panel (AID 1140).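 Also: score merges 667 nm feature emission with signal to noise over triplicate slides.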 Particulars: WGA-A647 binding, 635 nm fluorescence, higher = more signal.

Experiment [17] addresses Luciferin 4-monooxygenase (Photinus pyralis) (UniProt P08659). The experiment in a line: inhibition of purified Photinus pyralis luciferase – biochemical, luminescence, purified enzyme, 2006 set, primary screen (AID 1141).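 Also: cell-free assay with purified firefly luciferase at 100 ng per well in PBS; test concentration not given here.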 To be noted: purified firefly luciferase, SteadyGlo luminescence, 30 min; higher = more signal, called active from +8 up or from −8 down.

Calls of active or inactive are those of the source.

Chain of Focal adhesion kinase 1 (Homo sapiens) (Q05397 whole entry, looked up): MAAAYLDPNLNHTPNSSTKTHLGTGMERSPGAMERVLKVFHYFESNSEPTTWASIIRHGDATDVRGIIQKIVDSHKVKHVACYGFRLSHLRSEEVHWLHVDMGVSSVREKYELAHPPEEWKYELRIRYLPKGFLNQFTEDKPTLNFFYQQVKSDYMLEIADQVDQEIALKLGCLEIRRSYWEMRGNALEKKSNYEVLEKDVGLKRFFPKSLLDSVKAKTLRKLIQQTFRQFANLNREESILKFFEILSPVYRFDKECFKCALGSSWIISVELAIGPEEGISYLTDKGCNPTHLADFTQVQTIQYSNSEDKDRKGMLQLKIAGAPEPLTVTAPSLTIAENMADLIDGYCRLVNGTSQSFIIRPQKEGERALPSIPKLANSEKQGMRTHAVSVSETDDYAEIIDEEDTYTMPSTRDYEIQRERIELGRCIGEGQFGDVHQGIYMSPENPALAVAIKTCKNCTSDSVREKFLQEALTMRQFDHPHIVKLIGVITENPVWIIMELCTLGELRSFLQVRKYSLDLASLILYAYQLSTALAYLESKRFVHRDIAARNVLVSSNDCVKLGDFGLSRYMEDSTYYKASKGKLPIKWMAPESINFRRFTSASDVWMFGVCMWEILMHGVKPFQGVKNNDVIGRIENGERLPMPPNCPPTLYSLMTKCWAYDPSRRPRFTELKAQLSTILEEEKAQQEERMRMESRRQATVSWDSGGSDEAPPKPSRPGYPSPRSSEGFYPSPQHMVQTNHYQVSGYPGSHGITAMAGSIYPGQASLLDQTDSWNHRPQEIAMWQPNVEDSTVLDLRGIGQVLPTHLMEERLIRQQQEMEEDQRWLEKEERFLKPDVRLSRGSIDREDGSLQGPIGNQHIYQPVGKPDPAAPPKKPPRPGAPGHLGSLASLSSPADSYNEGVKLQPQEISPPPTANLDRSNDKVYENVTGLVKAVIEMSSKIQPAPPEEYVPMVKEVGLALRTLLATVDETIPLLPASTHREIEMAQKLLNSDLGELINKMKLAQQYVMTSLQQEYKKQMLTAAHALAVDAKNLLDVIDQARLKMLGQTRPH
Chain of Albumin (Bos taurus) (P02769 whole entry, looked up): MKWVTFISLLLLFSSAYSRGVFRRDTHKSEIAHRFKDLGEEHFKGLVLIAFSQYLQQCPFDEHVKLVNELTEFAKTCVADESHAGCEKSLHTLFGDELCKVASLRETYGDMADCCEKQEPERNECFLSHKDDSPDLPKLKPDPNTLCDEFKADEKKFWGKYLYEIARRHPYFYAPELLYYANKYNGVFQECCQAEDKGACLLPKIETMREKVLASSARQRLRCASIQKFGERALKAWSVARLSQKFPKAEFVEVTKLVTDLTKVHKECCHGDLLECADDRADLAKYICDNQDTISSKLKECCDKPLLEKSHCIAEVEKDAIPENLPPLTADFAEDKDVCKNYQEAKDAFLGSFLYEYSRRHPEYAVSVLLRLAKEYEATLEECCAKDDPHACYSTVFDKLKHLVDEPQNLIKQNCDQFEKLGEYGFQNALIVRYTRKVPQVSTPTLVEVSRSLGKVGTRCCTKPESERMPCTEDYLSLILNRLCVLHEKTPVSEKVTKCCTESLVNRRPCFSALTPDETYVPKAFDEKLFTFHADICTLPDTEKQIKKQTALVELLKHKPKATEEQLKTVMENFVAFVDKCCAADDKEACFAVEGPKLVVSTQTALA
Chain of Luciferin 4-monooxygenase (Photinus pyralis) (P08659 whole entry, looked up): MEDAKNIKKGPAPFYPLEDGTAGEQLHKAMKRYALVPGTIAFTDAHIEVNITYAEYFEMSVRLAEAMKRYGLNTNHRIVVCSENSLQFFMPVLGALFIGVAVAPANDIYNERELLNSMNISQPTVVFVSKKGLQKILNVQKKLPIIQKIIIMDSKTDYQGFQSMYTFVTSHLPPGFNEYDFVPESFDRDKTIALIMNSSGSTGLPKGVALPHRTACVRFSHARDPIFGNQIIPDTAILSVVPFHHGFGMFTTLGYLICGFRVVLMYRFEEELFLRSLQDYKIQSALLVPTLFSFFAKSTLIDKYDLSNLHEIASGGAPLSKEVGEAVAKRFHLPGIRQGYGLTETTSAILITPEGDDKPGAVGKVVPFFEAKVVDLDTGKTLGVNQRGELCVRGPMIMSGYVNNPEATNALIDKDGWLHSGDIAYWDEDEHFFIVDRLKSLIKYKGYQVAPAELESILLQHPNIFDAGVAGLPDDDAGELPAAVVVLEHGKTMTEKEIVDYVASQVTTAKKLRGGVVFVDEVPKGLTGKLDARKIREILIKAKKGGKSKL
Chain of Concanavalin-A (Canavalia ensiformis) (P02866 whole entry, looked up): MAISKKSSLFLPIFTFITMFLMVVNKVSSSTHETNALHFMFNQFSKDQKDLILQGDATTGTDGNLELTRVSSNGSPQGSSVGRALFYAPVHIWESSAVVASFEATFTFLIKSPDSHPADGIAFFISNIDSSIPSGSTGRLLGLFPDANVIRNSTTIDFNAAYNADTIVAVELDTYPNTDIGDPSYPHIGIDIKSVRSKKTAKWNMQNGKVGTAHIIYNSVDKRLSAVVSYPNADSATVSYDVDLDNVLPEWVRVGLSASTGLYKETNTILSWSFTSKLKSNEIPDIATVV
Chain of Follistatin (Homo sapiens) (P19883 whole entry, looked up): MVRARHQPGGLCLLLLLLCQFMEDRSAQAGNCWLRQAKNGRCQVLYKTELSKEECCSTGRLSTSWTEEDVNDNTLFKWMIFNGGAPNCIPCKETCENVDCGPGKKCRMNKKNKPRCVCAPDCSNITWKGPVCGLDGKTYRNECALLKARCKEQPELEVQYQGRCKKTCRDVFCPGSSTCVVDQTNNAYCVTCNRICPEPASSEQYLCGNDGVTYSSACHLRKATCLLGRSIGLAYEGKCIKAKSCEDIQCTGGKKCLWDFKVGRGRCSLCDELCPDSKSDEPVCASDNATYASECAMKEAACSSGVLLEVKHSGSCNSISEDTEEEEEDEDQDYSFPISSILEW
Chain of Fibroblast growth factor 2 (Homo sapiens) (P09038 whole entry, looked up): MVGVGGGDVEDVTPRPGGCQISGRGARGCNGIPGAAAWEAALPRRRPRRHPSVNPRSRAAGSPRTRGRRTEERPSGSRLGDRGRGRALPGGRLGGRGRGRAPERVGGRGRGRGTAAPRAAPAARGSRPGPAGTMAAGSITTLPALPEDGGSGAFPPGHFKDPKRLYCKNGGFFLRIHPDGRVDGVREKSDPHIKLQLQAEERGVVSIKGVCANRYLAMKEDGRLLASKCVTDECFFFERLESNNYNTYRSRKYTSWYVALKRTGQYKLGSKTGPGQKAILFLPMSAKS

As to `C=C(COC)/C(=C/C[C@H](OC(C)=O)c1cccc(OCCO)c1)c1cc(C(=O)OC)ccc1OC`, the composite z-score was -0.169 with Albumin (Bos taurus); -0.0414 in experiment [2]; -0.0649 in experiment [3]; 0.656 in experiment [4]; 0.193 in experiment [5]; -0.219 in experiment [6]. Besides, the composite z-score in the experiment with Sam68 (KHDRBS1) is 0.705; in experiment [7] it was 1.25; in experiment [8] it was -0.0821; in [9], 0.349; in experiment [10], -0.131; in [11], -0.402. The composite z-score was -0.488 in experiment [12]; 1.51 in experiment [13]; 1.4 in experiment [14]; 1.72 in the experiment on Lefty1; -1.08 in [16]. Further, the composite Z-score in experiment [1] is 0.211 (inactive). The results for the z-score in experiment [15] and in experiment [17] were -0.0205 and -0.727 (inactive), respectively.
Take `NCCCCCCNC(=O)[C@@H]1C[C@@H]2C(=O)N[C@@H](Cc3ccccc3)C(=O)N2[C@@H]1c1ccc(O)cc1`: the composite z-score with Albumin (Bos taurus) was 0.676; in experiment [2] it was 0.0418; in experiment [3] it was -0.112; in [4], 0.65; in [5] it was 0.68; in experiment [6], 0.915. The composite z-score was 1.06 with Sam68 (KHDRBS1); 0.283 in [7]; 1.12 in experiment [8]; 1.94 in experiment [9]; 0.434 in [10]; 0.332 in experiment [11]. The composite z-score in experiment [12] was found to be 0.63; in experiment [13] it was 0.898; in [14] it was 0.312; in the experiment with Lefty1, 0.104; in experiment [16] it was 0.931. For the same molecule, the composite Z-score in [1] was 0.755 (inactive). Besides, the z-score in [15] is 0.613; in experiment [17], -1.15 (inactive).
On to `CCCNC(=O)[C@@H]1c2ccccc2C(=O)N(Cc2cc(C(F)(F)F)cc(C(F)(F)F)c2)[C@H]1c1ccc(CO)cc1`, for which the composite z-score is -0.419 in the experiment with Albumin (Bos taurus); -0.0343 in [2]; -0.194 in experiment [3]; 0.422 in [4]; 0.64 in [5]; 0.227 in experiment [6]. In addition, the composite z-score in the experiment with Sam68 (KHDRBS1) is 0.679; in [7] it was -0.608; in [8], 0.234; in experiment [9], 0.14; in experiment [10], 0.541; in experiment [11], 0.452. In addition, the composite z-score came out at 0.0967 in [12]; 0.652 in experiment [13]; 0.213 in experiment [14]; 0.0044 with Lefty1; 0.14 in experiment [16]. For the same molecule, the composite Z-score in [1] is -0.251 (inactive). The z-score in experiment [15] is 0.904; in experiment [17] it was -0.831 (inactive).
Take `CO[C@H]1O[C@H](CO)[C@@H](OC(=O)CCc2ccccc2)[C@@H]2OC(=O)[C@H](Cc3ccccc3)C/C=C/C[C@@H](Cc3ccccc3)C(=O)O[C@@H]12`: the composite z-score is -0.707 in the experiment with Albumin (Bos taurus); -0.19 in [2]; -0.0928 in experiment [3]; 0.746 in experiment [4]; 0.75 in experiment [5]; -0.662 in experiment [6]. In addition, the composite z-score was 0.506 with Sam68 (KHDRBS1); -0.845 in experiment [7]; -1.04 in experiment [8]; -0.13 in [9]; -0.109 in [10]; 0.186 in experiment [11]. Besides, the composite z-score in experiment [12] was -0.565; in experiment [13], -0.618; in experiment [14], -0.38; with Lefty1 it was -0.71; in experiment [16] it was -1.32. For the same molecule, the composite Z-score in experiment [1] is 0.508 (inactive). Moreover, the z-score in experiment [15] was 1.01; in experiment [17] it was -1.21 (inactive).
For the molecule `CC(=O)OC(C/C=C\B1OC(C)(C)C(C)(C)O1)c1ccccc1` (stereo not given), the composite z-score with Albumin (Bos taurus) is -0.274; in experiment [2], -0.146; in experiment [3], -0.166; in [4], -0.411; in experiment [5], -0.279; in experiment [6], -0.0949. Also, the composite z-score with Sam68 (KHDRBS1) is 0.0684; in experiment [7], 1.09; in [8], -0.923; in [9] it was -0.0541; in experiment [10], -0.373; in experiment [11], -0.379. Further, the composite z-score in experiment [12] is 0.221; in experiment [13] it was 0.0255; in experiment [14], -0.377; in the experiment on Lefty1, -0.0863; in experiment [16], -0.405. For the same molecule, the composite Z-score in experiment [1] is -0.806 (inactive). The figures for the z-score in experiment [15] and in [17] were 1.45 and -1.54 (inactive), respectively.
